# From PubChem BioAssay (NCI)
# About 83,000 compounds went through this panel and 20% of them were active in at least one assay; those are over-represented in the sample as a whole.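 Negative percent growth values reflect cell death: -40 means 40% of the cells present at the start died, and -100 means all died.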 Calls of active or inactive are those of the source. Rule for the calls: active = growth percent below 10; inactive = the rest.
# Tested on: MDA-MB-468 breast
# Assay: NCI-60 one-dose screen, 48 h (100 = growth as untreated, 0 = no growth, -100 = all killed)
# Conditions: 10 µM unless noted
row,SMILES,growth
1,CC(/C=N/N1C(=O)c2ccccc2C1=O)c1ccccc1 (centres undefined),95.9% (inactive)
2,C#CCOc1ccc(C(Nc2ccc(Cl)cc2)c2nnnn2C2CCCCC2)cc1 (centres undefined),87.1% (inactive)
3,COc1cc2nc(Cl)nc(Nc3cccc(C4=Nc5c(N)nc(N)nc5NC(c5ccccc5)C4)c3)c2cc1OC (centres undefined),96.5% (inactive)
4,CN(C)CCCn1c(=O)c2ccccc2c2cnc3[nH]ccc3c21,-9.4% (active)
5,COc1ccc(-c2ccc(-c3ccc(C(=N)N)s3)s2)cc1,-75.9% (active)
6,C/C(CC1(O)C(=O)Nc2ccccc21)=N\O (centres undefined),92% (inactive)
7,Nc1nc2ccc3[nH]ncc3c2c2c1CCCC2,-46.8% (active)
8,Cc1nc2cc(Nc3nc(N4CCOCC4)nc(N4CCN(C)CC4)n3)ccc2n1Cc1ccccc1,111% (inactive)
9,Cc1ccc(-c2nc(-c3cn(C)c4ncccc34)cs2)cc1,-50.2% [100 µM] (active)
10,CCOC(=O)c1cc(C(=O)c2cc(OC)cc(OC)c2)n2ncc3ccccc3c12,8.22% (active)
11,CS(=O)(=O)Nc1cccc(-c2cc(-c3ccccc3Cl)c(C#N)c(N)n2)c1,-9.46% (active)
12,CCOC(=O)c1c(-c2ccc(O)cc2)c(C#N)c2c(C#N)c(N)nn2c1N,35.2% (inactive)
13,COc1cc2c3c(n(CCCNC4CCCCC4)c(=O)c2cc1OC)-c1cc2c(cc1C3=O)OCO2,78.8% (inactive)
14,COC(=O)[C@]12CC[C@@H](C(C)=O)[C@@H]1[C@H]1CC[C@@H]3[C@@]4(C)C/C(=C/c5cccnc5)C(=O)C(C)(C)[C@@H]4CC[C@@]3(C)[C@]1(C)CC2,55.7% (inactive)
